The list is not random: actives were taken first. Their share in the collection is about 2.1%.
CF NFkB block: blocks PAF-induced NF-kB reporter in cystic fibrosis cells | actives 0.86% (n = 360,000) | inhibition, % at 5 µM | KKLEB NF-kB-GFP reporter, GFP fluorescence overnight | AID 588850;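 active = at least 50% inhibition at 5 µM, scaled per plate between neutral and stimulator controls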;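 also: PAF is a Pseudomonas aeruginosa culture filtrate used as stimulus; plate controls were PAF-stimulated DMSO wells for no effect and unstimulated DMSO wells for full effect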
PAX8 inh HTS: lowers PAX8-driven luciferase in RMG-I cells; RMG-I TPO-luciferase reporter, SteadyGlo, 24 h; inhibition, % at 12.6 µM; actives 1.2% (n = 360,000); AID 652154;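 active = mean replicate inhibition at least 60% with every replicate also reaching 60%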;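 also: luciferase light reporting Pax8 driven TPO promoter activity; plate controls were median of neutral control wells for no effect and mitoxantrone controls for full effect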
HIF-2a block: blocks HIF-2a reporter activity. 786-0 RCC cells HIF-2a reporter, luciferase luminescence, overnight. inhibition, % at 18.8 µM. actives 0.72% (n = 360,000). AID 624352;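 active = inhibition of the luminescence signal of 40% or more relative to plate controls, in a single-dose primary screen at 18.75 µM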
KKLEB tox: counter-screen for CF NF-kB inhibitors: cytotoxicity | KKLEB CF airway cells viability, ATPlite luminescence, overnight; stronger effect = lower value; cells stimulated with P. aeruginosa culture filtrate | activity change (cytotoxicity), % at 5 µM | actives 0.36% (n = 360,000) | AID 602141;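 active = corrected activity change at or below -50% at 5 µM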
EWS-Fli block: blocks EWS/Fli oncoprotein-driven transcription; A673 NR0B1-luciferase reporter, viability-normalised; inhibition, % at 12.6 µM; actives 0.67% (n = 350,000); AID 651661;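 active = mean inhibition of at least 50% after viability correction, with every replicate also passing that limit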;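 also: firefly luciferase signal divided by Alamar Blue viability fluorescence both relative to DMSO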
* hit, by the source's call.

Screening O=C(Nc1cccc(F)c1)N1CC(=O)N2[C@H](CO)[C@@H](c3ccc(Br)cc3)[C@H]2C1 returned PAX8 inh HTS -19 and EWS-Fli block -1.
For C[C@@H]1CN([C@H](C)CO)S(=O)(=O)c2ccc(-c3ccccc3F)cc2O[C@H]1CN(C)Cc1ccncc1 the results were EWS-Fli block 60*.
For COc1ccc([Si](C)(C)[C@H]2[C@H](CCn3cc(CCO)nn3)O[C@@]3(C(=O)N(Cc4cccc(N5CCOC5=O)c4)c4ccccc43)[C@@H]2C)cc1 the results were PAX8 inh HTS 83* and EWS-Fli block -1.
`C[C@H]1CN([C@@H](C)CO)C(=O)Cc2cc(NC(=O)CCC(F)(F)F)ccc2O[C@@H]1CN(C)Cc1ccc(C(=O)Nc2ccccc2N)cc1` gave PAX8 inh HTS 24 and EWS-Fli block -2.
For Cc1c(NC(=O)COC(=O)c2c3c(nc4ccccc24)CCCC3)c(=O)n(-c2ccccc2)n1C the results were CF NFkB block -2, PAX8 inh HTS -4, HIF-2a block 12, KKLEB tox 3 and EWS-Fli block 9.
For Cc1noc(C)c1NC(=O)N1C[C@H](O)COC[C@@H]2O[C@H](CC(=O)NCC3CC3)CC[C@H]21 the results were PAX8 inh HTS -3 and EWS-Fli block -6.
Screening CC1(C(=O)NCCc2ccccc2)Cc2c(-c3ccc4c(c3)OCO4)ccnc2O1 (stereo unspecified) returned CF NFkB block -10, PAX8 inh HTS 25, HIF-2a block 18, KKLEB tox -5 and EWS-Fli block 58*.
COc1ccc(C(=O)Nn2c(SCC(=O)NC3CCCCC3)nc3ccccc3c2=O)cc1 was read as CF NFkB block 6, PAX8 inh HTS -11, HIF-2a block 36 and KKLEB tox 5.
CCN1/C(=C\c2ccc3cc(C)ccc3[n+]2CC)Sc2cc(C)c(C)cc21 was read as CF NFkB block -65, PAX8 inh HTS 91*, HIF-2a block 14, KKLEB tox -12 and EWS-Fli block 57*.
`C[C@@H]1CN([C@@H](C)CO)C(=O)Cc2cc(NC(=O)Nc3ccc(C(F)(F)F)cc3)ccc2O[C@H]1CN(C)C(=O)Nc1ccc(C(F)(F)F)cc1` gave PAX8 inh HTS 78* and EWS-Fli block 1.
For Cc1cc(C(=O)Nc2cccc3c2O[C@H](CN(C)C(=O)Nc2c(C)noc2C)[C@H](C)CN([C@H](C)CO)C3=O)n(C)n1 the results were EWS-Fli block -3.
For CC(C)(C)[C@@H]1C=C(C(=O)NCc2nc3ccccc3[nH]2)O[C@H](OCc2ccc(CO)cc2)C1 the results were PAX8 inh HTS -7 and EWS-Fli block 7.
COc1cccc(-c2ccc3ncnc(N(C)Cc4ccco4)c3c2)c1 was read as CF NFkB block 49, PAX8 inh HTS 10, HIF-2a block 6, KKLEB tox -11 and EWS-Fli block 1.
For CO[C@H]1CN(C)C(=O)c2cc(NC(=O)Nc3ccccc3Cl)ccc2OC[C@@H](C)NC[C@H]1C the results were EWS-Fli block 4.
Cc1ccc(S(=O)(=O)CCC(=O)c2ccc(O)cc2O)cc1 was read as CF NFkB block 2, PAX8 inh HTS 97*, HIF-2a block 8 and KKLEB tox -5.
O=C(N/N=C/c1ccc(O)cc1)c1[nH]c2ccc(Br)cc2c1-c1ccccc1 was read as CF NFkB block 58*, PAX8 inh HTS 96*, HIF-2a block 18, KKLEB tox -27 and EWS-Fli block 49.
For NC(=O)c1nsc(C(=O)N(c2ccccc2F)C(C(=O)NCc2ccccc2)c2ccc(O)cc2)c1N (stereo unspecified) the results were CF NFkB block 90*, PAX8 inh HTS 44, HIF-2a block 32, KKLEB tox -54* and EWS-Fli block 36.
Screening O=Nc1c(O)n(Cc2cccc(C(F)(F)F)c2)c2ccccc12 returned CF NFkB block 51*, PAX8 inh HTS -1, HIF-2a block 28, KKLEB tox -16 and EWS-Fli block -4.
CCOC(=O)c1c(NC(=S)NCCc2ccccc2)sc2c1CC(C(C)C)OC2 (stereo unspecified) was read as CF NFkB block 60*, PAX8 inh HTS 4, HIF-2a block 3, KKLEB tox -36 and EWS-Fli block -12.
Cc1ccc(N=CC2=C(O)CC(c3ccc(Cl)cc3)CC2=O)cc1 (stereo unspecified) was read as CF NFkB block 16, PAX8 inh HTS 146*, HIF-2a block 8, KKLEB tox -11 and EWS-Fli block 6.
For C[C@H]1CN([C@@H](C)CO)C(=O)Cc2cc(N(C)C)ccc2O[C@@H]1CN(C)Cc1ccc(C(=O)Nc2ccccc2N)cc1 the results were PAX8 inh HTS 65* and EWS-Fli block 47.
N#C[C@@H]1[C@H](c2ccc(-c3ccccc3F)cc2)[C@@H](CO)N1C(=O)Cc1ccccc1 was read as PAX8 inh HTS 103* and EWS-Fli block 19.
O=C(C[C@@H]1CC[C@@H]2[C@H](COC[C@@H](O)CN2Cc2ccc(F)cc2)O1)N1CCc2ccccc2C1 was read as PAX8 inh HTS 18 and EWS-Fli block 1.
`Cc1ccc(S(=O)(=O)c2ccc([N+](=O)[O-])o2)cc1` gave CF NFkB block 78*, PAX8 inh HTS 127*, HIF-2a block 89*, KKLEB tox -89* and EWS-Fli block 43.
For NC(N)=N/N=C/c1cc([N+](=O)[O-])ccc1O the results were CF NFkB block 6, PAX8 inh HTS -11, HIF-2a block -9 and KKLEB tox -14.
Screening C[C@@H]1CCCCO[C@H](CN(C)C(=O)NC2CCCCC2)[C@H](C)CN([C@H](C)CO)C(=O)c2cc(NC(=O)Nc3ccc(C(F)(F)F)cc3)ccc2O1 returned PAX8 inh HTS 73* and EWS-Fli block 4.
`C[C@@H]1CN([C@@H](C)CO)C(=O)Cc2cc(NC(=O)Nc3ccc(F)cc3)ccc2O[C@H]1CN(C)Cc1ccc2c(c1)OCO2` gave PAX8 inh HTS 68* and EWS-Fli block 11.
`O=C1CC(C(=O)NC2CCCCC2)C(c2ccccc2)O1` (stereo unspecified) gave CF NFkB block 1, HIF-2a block 18 and KKLEB tox 4.
COC(=O)C1C2CC3c4[nH]c5cc(OC)ccc5c4CCN3CC2CC(OC(=O)CC(C)=O)C1OC (stereo unspecified) was read as CF NFkB block -9, PAX8 inh HTS 6, HIF-2a block 5, KKLEB tox -2 and EWS-Fli block -13.
Screening CC(=O)N(C)C[C@H]1Oc2cc(Br)ccc2S(=O)(=O)N([C@H](C)CO)C[C@H]1C returned EWS-Fli block -4.
Screening CCCC(=O)NC(c1cccs1)c1cc([N+](=O)[O-])c2cccnc2c1O (stereo unspecified) returned CF NFkB block 24, PAX8 inh HTS -3, HIF-2a block 14, KKLEB tox -4 and EWS-Fli block 23.

High-throughput results deposited in PubChem by several laboratories.
